Consider nine compounds from PubChem BioAssay.

Assay [1] in a line: modulation of C. elegans fzo-1 (AID 1259413; call rule not given here;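 note: fzo-1 mutant C. elegans worms in liquid wells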). The settings on record: C. elegans fzo-1 modulator screen, mean read-out; stronger effect = higher value.
The nature of assay [2]: P. berghei load reduction in hepatocytes – cell-based, HepG2, luciferase luminescence, HepG2 viability, primary screen (AID 624349; in the data active = parasite load remaining mostly below about 12%, no sharp cut-off; inactive = mostly above about 10%;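 note: 100% = mean of DMSO negative control wells on the same plate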). The settings on record: P. berghei liver stage in HepG2, luciferase luminescence, concentration not given here; parasite load remaining: stronger effect = lower value; viability: measured here: HepG2 viability without parasites.
Assay [3] in a line: signal quenchers or enhancers, Cy5 substrate/SSB – biochemical, NIH Clinical Collection, E. coli SSB, artefact control for HCV NS3 helicase inhibitor project (AID 743268; call rule not given here). The settings on record: Cy5-oligo bound E. coli SSB, fluorescence interference.
For assay [4], the system named is Hepatitis C virus NS3 helicase. Nature of the assay: blockers of NS3h binding to DNA – biochemical, fluorescence polarization, NIH Clinical Collection, primary screen (AID 743270; call rule not given here). The settings on record: NS3 helicase binding to Cy5-dT15 DNA, stronger effect = higher value, concentration not given here.
Assay [5] addresses Single-stranded DNA-binding protein (Escherichia coli (strain K12)) (UniProt P0AGE0). Nature of the assay: SSB-ssDNA binding inhibitors – biochemical, fluorescence polarization, NIH Clinical Collection, counter-screen for HCV NS3 helicase inhibitor project (AID 743271; in the data active = inhibition above about 28%). The settings on record: E. coli SSB-DNA binding, stronger effect = higher value, concentration not given here. (Polarisation of emitted light reports the rotation of a fluorescent probe.)

Assay [6] can be described thus: compounds distorting NS3 helicase fluorescence signal – biochemical, NIH Clinical Collection, artefact control for HCV NS3 helicase inhibitor project (AID 743272; call rule not given here). The settings on record: fluorescence interference counterscreen, HCV NS3 helicase assay; stronger effect = lower value. For orientation: The purpose of a counterscreen is to sort out artefacts and off-target activity.

Assay [7] deals with F380Y. Nature of the assay: BK channel mutant inhibitors and activators – cell-based, U2OS BacMam, thallium flux, beta subunits, selectivity assay, profiling panel (AID 1259406).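 Note: initial slope of Thallos dye fluorescence rise after thallium is added; log ratio against the mean of 0.3% DMSO vehicle wells on the same plate.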 Conditions: U2OS BacMam BK variants, at 30 µM.
In assay [8] the test system is F380Y/beta1. The assay is described as above. Conditions: U2OS BacMam BK variants, at 30 µM.
Assay [9] deals with F380Y/beta2Delta. The assay is described as above. Conditions: U2OS BacMam BK variants, at 30 µM.
The test system of assay [10] is F380Y/beta4. Described as above. Conditions: U2OS BacMam BK variants, at 30 µM.
Assay [11] deals with Calcium-activated potassium channel subunit alpha-1 (Homo sapiens) + Leucine-rich repeat-containing protein 26 (Homo sapiens) (UniProt Q12791+Q2I0M4). The description is as above. Conditions: U2OS BacMam BK variants, F380Y/Slo1WT/gamma1, at 30 µM.
Assay [12] deals with R275C. The description is as above. The settings on record: U2OS BacMam BK variants, at 30 µM.
Assay [13] deals with R275C/beta1. Described as above. The settings on record: U2OS BacMam BK variants, at 30 µM.
The test system of assay [14] is R275C/beta2Delta. The description is as above. The settings on record: U2OS BacMam BK variants, at 30 µM.
The test system of assay [15] is R275C/beta4. The assay is described as above. Conditions: U2OS BacMam BK variants, at 30 µM.
Assay [16] deals with R275C/Slo1WT/beta2. Described as above. The settings on record: U2OS BacMam BK variants, at 30 µM.
Assay [17] in a line: viability loss with induced miR-34 in A549 – imaging, A549 dox-inducible miR-34, nuclei and caspase counts, primary screen (AID 1347080;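 active = compounds whose cell count with miR-34 switched on is under 0.7 times the count with it off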). Conditions: A549 miR-34 inducible, Hoechst nuclei count, 48 h.
A short description of assay [18]: galactose survival enhancers in mitochondrial complex I cybrids – cell-based, galactose medium, ATP luminescence, primary screen (AID 1645843;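 active = z-score of at least 1.8 in each of two replicates, scored against plate mean and spread of sample wells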;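 note: positive z means more ATP and so rescue of galactose-driven cybrid death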). Conditions: complex I mutant cybrid cells, 72 h, stronger effect = higher value.

The source made the active and inactive calls.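 Rule for the calls, unless noted: active = thallium flux through the channel raised or lowered by more than 3 SD from vehicle-only wells, actives on both sides; inactive = the rest.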

Sequence of Calcium-activated potassium channel subunit alpha-1 (Homo sapiens) + Leucine-rich repeat-containing protein 26 (Homo sapiens) (Q2I0M4 whole entry, looked up, one chain of several): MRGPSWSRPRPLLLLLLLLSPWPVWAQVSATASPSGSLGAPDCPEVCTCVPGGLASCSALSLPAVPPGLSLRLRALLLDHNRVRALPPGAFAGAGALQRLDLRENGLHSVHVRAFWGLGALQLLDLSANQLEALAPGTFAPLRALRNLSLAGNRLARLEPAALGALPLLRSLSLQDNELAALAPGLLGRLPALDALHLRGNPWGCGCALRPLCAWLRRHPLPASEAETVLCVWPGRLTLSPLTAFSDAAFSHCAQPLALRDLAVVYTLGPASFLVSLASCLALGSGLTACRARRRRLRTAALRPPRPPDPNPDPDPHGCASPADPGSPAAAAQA

Consider `CC(=O)S[C@@H]1CC2=CC(=O)CCC2(C)[C@H]2CCC3(C)[C@@H](CC[C@@]34CCC(=O)O4)[C@H]12` (some centres undefined), for which the mean signal in assay [1] is 260 (inactive).

On to `CCCCC(=O)O[C@H]1CC[C@H]2[C@@H]3CCc4cc(O)ccc4[C@H]3CCC12C` (some centres undefined), for which, in [1], the mean signal was 242 (inactive).

`C[C@@H]1C[C@H]2[C@@H]3CCC4=CC(=O)C=CC4(C)[C@@]3(F)[C@@H](O)CC2(C)[C@@]1(O)C(=O)CO` (some centres undefined): the mean signal in [1] is 285 (inactive).

Take `C[C@]12C=CC(=O)C=C1CC[C@@H]1[C@@H]2[C@@H](O)C[C@@]2(C)[C@H]1CC[C@]2(O)C(=O)COC(=O)CCC(=O)O`: in assay [2], the parasite load remaining is 128% (inactive). Moreover, the viability (in general, the share of living cells, or the viability signal relative to a control) in assay [2] is 72.6%. For the same compound, the fluorescence ratio in assay [3] was 1 (inactive); in [6], 0.99 (inactive). Also, the inhibition (in general, the relative decrease from the control value, in per cent) in assay [4] was 7.52% (inactive); in assay [5], 4.52% (inactive). Further, the log fold change Tl+ flux in assay [7] is -0.0223 (inactive); in assay [8] it was 0.0033 (inactive); in assay [9] it was 0.00204 (inactive); in assay [10], -0.00342 (inactive); in assay [11] it was -0.00445 (inactive); in assay [12], -0.00218 (inactive). Besides, the log fold change Tl+ flux in assay [13] was -0.0173 (inactive); in assay [14], -0.00108 (inactive); in assay [15], -0.0167 (inactive); in assay [16] it was -0.0235 (inactive).

In the case of `C=CC1=C(C(=O)O)N2C(=O)[C@@H](NC(=O)C(=NO)c3csc(N)n3)[C@H]2SC1`, the parasite load remaining in assay [2] was 50% (inactive). The same compound showed a viability in assay [2] of 69.3%. For the same compound, the fluorescence ratio was 1 (inactive) in assay [3] and 0.91 (inactive) in [6]. For the same compound, the inhibition in assay [4] is 11.1% (inactive); in [5], 96.5% (active). The log fold change Tl+ flux in assay [7] was 0.0518 (inactive); in assay [8], 0.00826 (inactive); in assay [9], 0.0258 (inactive); in assay [10] it was 0.0162 (inactive); in assay [11] it was -0.00804 (inactive); in assay [12] it was -0.0491 (inactive). Moreover, the log fold change Tl+ flux in assay [13] is 0.0161 (inactive); in [14], 0.037 (inactive); in assay [15], 0.0002 (inactive); in assay [16], 0.0335 (inactive).

For the compound `CN(C)c1ccc(O)c2c1C[C@H]1C[C@H]3[C@H](N(C)C)C(=O)C(C(N)=O)=C(O)C3(O)C(=O)C1=C2O` (some centres undefined), in assay [1], the mean signal was 263 (inactive).

In the case of `CCC(=O)OCC(=O)[C@@]1(OC(=O)CC)[C@@H](C)C[C@H]2[C@@H]3CCC4=CC(=O)C=CC4(C)[C@@]3(Cl)[C@@H](O)CC21C` (some centres undefined), in assay [1], the mean signal was 228 (inactive).

As to `CO[C@H]1/C=C/O[C@@]2(C)Oc3c(C)c(O)c4c(O)c(c(C=NN5CCN(C6CCCC6)CC5)c(O)c4c3C2=O)NC(=O)/C(C)=C\C=C\[C@H](C)[C@H](O)[C@@H](C)[C@@H](O)[C@@H](C)[C@H](OC(C)=O)[C@@H]1C`, in assay [2], the parasite load remaining was 21% (inactive). In assay [2], this compound came in with a viability of 92%. Moreover, the fluorescence ratio is 1.06 (inactive) in assay [3] and 0.94 (inactive) in assay [6]. In addition, the inhibition in assay [4] is -0.45% (inactive); in assay [5] it was -0.48% (inactive). Besides, the fold change in assay [17] (stronger effect = lower value, cell number ratio, induced over uninduced) is 0.995 (inactive); in assay [17] (measured here: relative caspase fold change +Dox/-Dox), 1.52. For the same compound, the cell count in assay [17] (measured here: total cells with miR-34 induction, stronger effect = lower value) was determined as 8010; in assay [17] (measured here: total cells without miR-34 induction), 8050. Further, the z-score in assay [18] was -1.41 (inactive). Besides, the log fold change Tl+ flux is 0.0494 (inactive) in [7]; 0.0885 (inactive) in [8]; 0.179 (active) in [9]; 0.152 (active) in [10]; 0.0279 (inactive) in assay [11]; 0.0114 (inactive) in [12]. Also, the log fold change Tl+ flux in assay [13] was 0.161 (active); in assay [14] it was 0.0213 (inactive); in [15] it was 0.283 (active); in assay [16], 0.0216 (inactive).

In the case of `CC/C(=C(/c1ccccc1)c1ccc(OCCN(C)C)cc1)c1ccccc1`, the mean signal in [1] is 234 (inactive).
